{
  "source": "the supplement of paper PMC6555819",
  "data": [
    {"test_system": "RARg:RXRa (NR concentration 270 nM, RXRa partner concentration 90 nM)", "experiment": "PBM binding z-score (relative to random genomic background probes); higher = stronger binding; sequences stand for … in GC…GCGATTGACAGCGTAGAATGAAGG", "outline": "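Regression normalization was applied to scanned fluorescence from custom Agilent 4×180K protein-binding microarrays. Before scanning, arrays were incubated 1 h with ligand-free nuclear receptor dimers, and binding was detected with antibodies against each partner (one per run). Binding z-scores use the random background probes as reference.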", "values": [
      {"sequence": "GCAGACACGTGAAACGCAGGTAACTCAGGGTGGC", "PBM binding z-score": -0.43},
      {"sequence": "TCATATAGGTAAATGCTAGGTGATAGTCCGATCT", "PBM binding z-score": 0.496},
      {"sequence": "AGAACAAGGGCACGCTGAGTTGATAGCAGAGTAG", "PBM binding z-score": 1.6},
      {"sequence": "CCTTACGGGTCACTTCAGGTTATAGCATCGGAGT", "PBM binding z-score": 4.35},
      {"sequence": "ATCGAAAGGTCGAAGGTGAATATACCCACCCGAA", "PBM binding z-score": 4.63},
      {"sequence": "CCTATTAGTTGACCATAAGGGCAGCCGAAGCTCG", "PBM binding z-score": 0.749},
      {"sequence": "GCTAGCAGGCCTTTTGGGTCACTCAATGACGGGC", "PBM binding z-score": 0.621},
      {"sequence": "CATAGCAGGCCAATCTGGGTCACTCAAGGCTTGA", "PBM binding z-score": 1.44},
      {"sequence": "CCAGACAGGTGAAAGGTGACTCAGTCTGGTACGC", "PBM binding z-score": 2.35},
      {"sequence": "TATCGGAGGACACGAAGGTCAGAGCTTTCCAGAG", "PBM binding z-score": 3.17},
      {"sequence": "AGAATGAGGTTATTAAGATCAGTGAATTGCGGTC", "PBM binding z-score": 1.21},
      {"sequence": "TCTCGGAGGACACGAGAGGTCAGAGCTCGACATC", "PBM binding z-score": 3.89},
      {"sequence": "ATTCAAAGTTCAGGACGAGGTAACGTAAAGCACG", "PBM binding z-score": 4.56},
      {"sequence": "CCAGACAGGTGAGAGGGTAACTCAGCCTCGATTA", "PBM binding z-score": 0.576},
      {"sequence": "TCGAGTAGGTTAGTCGGCGCATTCAGCCAACATA", "PBM binding z-score": -0.412},
      {"sequence": "CAAATTAGGTCAAGAGGTCAAAGTCCGCTTCCCG", "PBM binding z-score": 8.43},
      {"sequence": "GCTAGCAGGCCATATGGGTCACTCAATGACGGGC", "PBM binding z-score": 1.54},
      {"sequence": "TCCTGTAGATCAGCAGGTTAAGAAAGCTGGCCAA", "PBM binding z-score": -0.0905},
      {"sequence": "ATCGAAAGGTCGAGGTGAATATAGAGAAAGGGAA", "PBM binding z-score": 4.52},
      {"sequence": "ACAGACAGGTGATTAAGGTAACTCAGGCTATCAT", "PBM binding z-score": 0.29},
      {"sequence": "AGTCGAAGTTCACTAGGTAACGTAAGATTCAGCT", "PBM binding z-score": 2.29},
      {"sequence": "CGAACTAGGTCAAGGACAGTCAATCTCCGCACGC", "PBM binding z-score": 3.79},
      {"sequence": "TCGAGGAGGTTACCAATGGGGCATTCAGCTTTCT", "PBM binding z-score": 2.85},
      {"sequence": "TCATATAGGTAAATGCTATGTGAAAGTCCGATCT", "PBM binding z-score": 0.473},
      {"sequence": "ACTAGCAGGCCAAGGTTGGGTCACTCAAACAAAG", "PBM binding z-score": 1.64},
      {"sequence": "GCTGCTAGGTCAGGTAGGTCAGCTAACGGGTACG", "PBM binding z-score": 4.09},
      {"sequence": "TCTTGTAGATCACGCAGGTTAAGAAAGCCTGAGT", "PBM binding z-score": 0.174},
      {"sequence": "CCGACTGGGGCAAGGTTAGCATAACGCACAGCCA", "PBM binding z-score": 0.574},
      {"sequence": "TAGCCTAGGTCATTGGTCCAGTATAGTACGCATC", "PBM binding z-score": 3.61},
      {"sequence": "CAAACTAGGTCAAAGGTCAAAGTGGAGCCAACCA", "PBM binding z-score": 8.91},
      {"sequence": "CGAACCAGGGCATGAGTTGATAGCAAATGCCGAT", "PBM binding z-score": 0.644},
      {"sequence": "CGAACTAGGTCATTGTCAGGACAGTGAATAGTAA", "PBM binding z-score": 4.33},
      {"sequence": "ATACCAAGGTGATCGTGACGTCGTTGATACTAAC", "PBM binding z-score": 0.459},
      {"sequence": "TCTTGTAGATCAAGCAGGTTAACAAAGCCTGAGT", "PBM binding z-score": 0.253},
      {"sequence": "CCTACTGGGCCACGAAAGGTCAATGATTCAGTGA", "PBM binding z-score": 4.94},
      {"sequence": "ATCTCTAGGTAAAGATAGTTCGGTGAATGCAAAT", "PBM binding z-score": 0.125},
      {"sequence": "TCTATTAGTTGAAGGACAACCGACGAGTCCGTTT", "PBM binding z-score": 0.368},
      {"sequence": "TCTAGTAGATCAAGCAGGTTAAGAAAGCCTGAGT", "PBM binding z-score": -0.256},
      {"sequence": "ATACCATGGTGATCGTGAGGTCGTTGATACTAAC", "PBM binding z-score": 0.425},
      {"sequence": "CCTACTGGGCGATCAGGTCATTGATATCAACGTT", "PBM binding z-score": 1.35}
    ]}
  ]
}
